Here are results for ten compounds from PubChem BioAssay (NCATS).

Each structure is given as a SMILES string. Results filed as inconclusive are left out. Entries that show only a call come without a potency. Calls of active or inactive are those of the source. Calls follow the shape of the dose curve; as a rule, active = well fitted curve in the direction sought with a large enough effect; inconclusive = small, poorly fitted or top-dose-only effect, or another doubt; inactive = no such curve, though single readings can be large; an effect the other way counts as inactive or inconclusive.

The nature of the first assay: P-glycoprotein substrates identified in KB-3-1 adenocarcinoma cell line, qHTS therapeutic library screen (AID 1346986). Also: nearly all actives have a fitted effect of over 60% in size. The following applies: KB-3-1 parental cells viability, CellTiter-Glo, 72 h; series mostly up to 44.5 µM. An outline of the steps: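 Compounds were tested in dose-response against KB-3-1 and KB-8-5-11 cells at 37 degree C for 72 h, and viability was measured by luminescence. AC50 values came from curve fitting with class-based activity calls.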
On the technique in general: In qHTS, concentration-response curves come from the screen itself.
Take `C=C(C(=O)O)C1CC2=C(C)CCCC2(C)C[C@@H]1O` (stereo partly specified): the Potency entry is “inactive”. Still for that read-out and setting: in the case of `CC1(C)CC[C@]2(C(=O)O[C@@H]3O[C@H](CO)[C@@H](O)[C@H](O)[C@H]3O)CC[C@]3(C)C(=CCC4[C@@]5(C)C[C@@H](O)[C@H](O)[C@@](C)(CO)C5CC[C@]43C)C2[C@@H]1O` (stereo partly specified) it was “inactive”; in that of `CC(=O)OCC1(O)CCC2C(COC3OC(CO)C(O)C(O)C3OC(=O)/C=C/c3ccc(O)cc3)=COC(OC(=O)CC(C)C)C21` (stereo unspecified), “inactive”; in that of `CC1(C)CC[C@]2(C(=O)O[C@@H]3O[C@H](CO)[C@@H](O)[C@H](O)[C@H]3O)CC[C@]3(C)C(=CCC4[C@@]5(C)C[C@@H](O)[C@H](O)[C@](C)(C=O)C5CC[C@]43C)[C@@H]2[C@@H]1O` (stereo partly specified), “inactive”.

The nature of a further assay: P-glycoprotein substrates identified in KB-8-5-11 adenocarcinoma cell line, qHTS therapeutic library screen (AID 1346987). Also: nearly all actives have a fitted effect of over 65% in size. Also: potency is read from the fitted curve at half-maximal effect. The following applies: KB-8-5-11 (P-gp overexpressing) viability, CellTiter-Glo, 72 h; series mostly up to 44.5 µM. The method, boiled down:
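KB-8-5-11: colchicine-selected sub-line of KB-3-1 over-expressing P-gp; assay medium lacked colchicine. 72 h drug exposure at 37 degree C, CellTiter-Glo.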
On to `CCCN1CCN(c2ccc(C(=O)NC3(C(=O)NCC#N)CCCCC3)cc2)CC1`, for which the Potency entry is “inactive”.

Take `C[C@@H]1CCC/C=C/[C@H]2CC(=O)C[C@@H]2[C@@H](O)/C=C/C(=O)O1`: the Potency entry was “inactive”.

Consider `C[C@H]1CC[C@@]2(OC1)O[C@H]1CC3C4CC[C@H]5C[C@@H](O)[C@H](O)C[C@]5(C)C4=CC(=O)[C@]3(C)[C@H]1[C@@H]2C` (stereo partly specified), for which the Potency result is “inactive”. Same read-out and setting: in the case of `CC1=CC(=O)CC(C)(C)C1/C=C/C(C)O[C@@H]1O[C@H](CO)[C@@H](O)[C@H](O)[C@H]1O[C@@H]1OC[C@](O)(CO)[C@H]1O` (stereo partly specified) it was “inactive”; in that of `C=C(C(=O)O)C1CC2=C(C)CCCC2(C)C[C@@H]1O` (stereo partly specified), “inactive”.

In the case of `Cn1cc(S(=O)(=O)c2ccc(Cl)cc2)c2cccc(N3CCNCC3)c21`, the Potency is 20.6 µM (active). Same read-out and setting: with `COc1cc(C(=O)NC2CCN(C)CC2)ccc1Nc1ncc2c(n1)N(C1CCCC1)CC(F)(F)C(=O)N2C` the figure was 1.16 µM (active).
